Calls of active or inactive are those of the source.
Tests used:
Albumin (Bos taurus) = Albumin (Bos taurus) (UniProt P02769); experiment: bovine serum albumin binders on microarray, profiling panel, artefact control for SMM control protein annotation, biochemical, small-molecule microarray, Alexa647 label, 635/667 nm fluorescence (AID 1118); conditions: BSA-A647 binding, fluorescence 635 nm, higher = more signal;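 further: score merges 667 nm emission intensity and signal-to-noise per printed compound spot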
[1] = small-molecule microarray binders of probe aXIP, primary screen, biochemical, NeuroSMM set, 635/667 nm fluorescence (AID 1119); conditions: higher = more signal, called active from +8 up or from −8 down;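 further: probe is the protein aXip251-270 applied at 1 µg/mL to compound-printed slides; binding of probe to printed compounds measured as 667 nm fluorescence plus signal to noise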
[2] = small-molecule binders of probe aNOTCH3, primary screen, biochemical, small-molecule microarray, 635/667 nm fluorescence (AID 1120); conditions: higher = more signal;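 further: probe is a biotin-tagged antibody raised against NOTCH3 rather than NOTCH3 protein; score merges spot fluorescence near 667 nm with spot signal to noise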
[3] = small-molecule binders of probe aNOTCH2, primary screen, biochemical, small-molecule microarray, 635/667 nm fluorescence (AID 1121); conditions: higher = more signal;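 further: score merges feature fluorescence read at 667 nm with its signal to noise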
[4] = target: Carbonic anhydrase 2 (Homo sapiens) (UniProt P00918); experiment: CAII small-molecule binders, profiling panel, biochemical, small-molecule microarray, Alexa647-labelled CAII (AID 1122); conditions: CAII-A647 binding fluorescence, higher = more signal
[5] = COS7 lysate on small-molecule microarray, probe aHis, 635 nm (AID 1123); conditions: COS7 cell lysate, fluorescence, higher = more signal;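 further: z-score combines 667nm fluorescence intensity with signal-to-noise per printed compound spot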
[6] = compound binding in COS7 lysate, probe aLAP1, primary screen, cell lysate, small-molecule microarray (AID 1124); conditions: probe aLAP1, fluorescence, higher = more signal;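 further: lysate comes from COS7 cells expressing LAP1 and is applied at 0.3 µg/mL; score merges spot fluorescence near 667 nm with signal-to-noise over triplicate slides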
Sam68 (KHDRBS1) = experiment: Sam68 small-molecule binders, primary screen, biochemical, small-molecule microarray, 635 nm fluorescence (AID 1125); conditions: small-molecule microarray binding, higher = more signal;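 further: score merges 667 nm channel intensity with signal to noise over triplicate slides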
[7] = test system: Chordin-like protein 2 (CHRDL2); experiment: CHRDL2 small-molecule binders, primary screen, biochemical, small-molecule microarray, 635 nm fluorescence (AID 1126); conditions: small-molecule microarray binding, fluorescence 635 nm; higher = more signal;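 further: printed compound slides probed with Chrdl2 protein at 4 µg/mL for 1 h at 4 C; score merges 667 nm emission intensity with signal to noise over three replicate slides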
[8] = target: Concanavalin-A (Canavalia ensiformis) (UniProt P02866); experiment: ConA small-molecule binders, primary screen, artefact control for SMM control protein annotation, biochemical, small-molecule microarray, Alexa647 label, 635 nm (AID 1127); conditions: ConA-A647 binding fluorescence, higher = more signal;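 further: z combines 667 nm emission intensity with signal-to-noise across three replicate slides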
Chain of Concanavalin-A (Canavalia ensiformis) (P02866 whole entry, looked up): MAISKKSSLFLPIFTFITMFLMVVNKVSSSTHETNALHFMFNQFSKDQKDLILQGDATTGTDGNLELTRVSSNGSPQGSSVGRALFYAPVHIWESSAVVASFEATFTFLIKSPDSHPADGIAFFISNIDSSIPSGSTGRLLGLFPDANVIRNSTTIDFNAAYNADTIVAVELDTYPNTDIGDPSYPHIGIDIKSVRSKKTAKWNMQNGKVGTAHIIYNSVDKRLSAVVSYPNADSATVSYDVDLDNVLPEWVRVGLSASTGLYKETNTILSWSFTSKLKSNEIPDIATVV

Chain of Albumin (Bos taurus) (P02769 whole entry, looked up): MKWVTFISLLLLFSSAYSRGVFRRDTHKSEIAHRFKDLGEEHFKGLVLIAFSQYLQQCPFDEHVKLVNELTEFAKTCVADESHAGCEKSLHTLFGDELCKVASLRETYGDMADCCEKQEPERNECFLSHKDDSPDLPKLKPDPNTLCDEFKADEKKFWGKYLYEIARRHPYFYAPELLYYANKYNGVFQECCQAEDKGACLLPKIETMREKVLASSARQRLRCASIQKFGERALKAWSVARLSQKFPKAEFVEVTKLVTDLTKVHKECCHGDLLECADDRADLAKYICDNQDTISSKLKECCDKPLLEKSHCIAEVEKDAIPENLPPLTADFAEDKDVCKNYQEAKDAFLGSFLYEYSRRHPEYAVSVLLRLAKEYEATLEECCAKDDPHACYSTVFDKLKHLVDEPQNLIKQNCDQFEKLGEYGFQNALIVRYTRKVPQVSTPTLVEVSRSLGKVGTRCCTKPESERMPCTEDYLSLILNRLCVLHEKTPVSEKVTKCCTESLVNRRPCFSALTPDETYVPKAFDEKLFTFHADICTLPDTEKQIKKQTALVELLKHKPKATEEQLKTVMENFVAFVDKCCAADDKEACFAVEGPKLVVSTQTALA

SMILES | composite z-score (Albumin (Bos taurus)) | composite Z-score [1] | composite z-score [2] | composite z-score [3] | composite z-score [4] | composite z-score [5] | composite z-score [6] | composite z-score (Sam68 (KHDRBS1)) | composite z-score [7] | composite z-score [8]
COc1ccc(C(=O)Nc2ccc(CN3C(=O)[C@@]4(O[C@@H](CCO)[C@H]([Si](C)(C)c5ccc(OC)cc5)[C@H]4C)c4ccccc43)cc2)cc1 | -0.338 | 0.673 (inactive) | 0.0034 | -0.0999 | 0.531 | 0.81 | 0.292 | 1.3 | 0.959 | 1.14
COCCOC(=O)N1C(=O)[C@@]2(c3cc(C#CC4=CCCCC4)ccc31)[C@H](C(=O)N1CCc3cc(OC)c(OC)cc3C1)[C@H]1C(=O)O[C@H](c3ccccc3)[C@H](c3ccccc3)N1[C@@H]2c1ccc(OCCO)cc1 | 0.448 | 0.238 (inactive) | 0.0836 | -0.152 | 0.194 | 1 | 0.378 | 1.29 | 0.69 | 1.14
CCCC#C[Si](O[C@H](CC)c1cn([C@H](CO)Cc2ccccc2)nn1)(C(C)C)C(C)C | 0.868 | -0.483 (inactive) | -0.108 | -0.0986 | 0.667 | 0.516 | -0.126 | 0.838 | 0.322 | 0.632
O=C1C[C@]2(c3ccc([N+](=O)[O-])cc3)C(=O)N(CCN3CCOCC3)c3cc(CO)ccc3[C@H]2N1C1CCCCC1 | 0.883 | -0.598 (inactive) | -0.221 | -0.0904 | 0.646 | 0.294 | -0.467 | 0.197 | -0.337 | -0.172
COc1cc2c(cc1OC)CN(C(=O)[C@@H]1[C@H]3C(=O)O[C@H](c4ccccc4)[C@H](c4ccccc4)N3[C@H](c3ccc(O)cc3)[C@@]13C(=O)Nc1ccc(C#CC4(O)CCCCCC4)cc13)CC2 | -0.0111 | 0.841 (inactive) | -0.191 | 0.0834 | 0.551 | 2.01 | 0.548 | 1.29 | 1.03 | 1.16
O=C1NC(=O)C2C1C=CC(C(O)c1cccc3ccccc13)N2Nc1ccccn1 (stereo not given) | 0.421 | 0.0886 (inactive) | 0.138 | -0.0966 | 0.553 | 0.296 | 0.447 | 0.0488 | 0.394 | 0.506
CN(C)CCCC[C@@H]1NC(=O)[C@H]2C[C@@H](C(=O)NCCCCCNC(=O)CS)[C@@H](c3cccc(OCCO)c3)N2C1=O | 0.816 | -0.114 (inactive) | -0.239 | -0.175 | 0.661 | 1.67 | 0.0827 | 1.03 | 0.651 | 0.612
CN(C)C(=O)[C@@]1(Cc2ccccc2CN=[N+]=[N-])N=C(c2ccc(OCCCO)cc2)O[C@H]1c1ccccc1 | 0.722 | -0.797 (inactive) | 0.103 | 0.112 | 0.277 | 2.69 | 0.624 | 1.28 | -0.285 | 0.749
CCCN1C(=O)[C@]2(CCS(=O)(=O)c3ccccc3)N=C(c3ccc(OCCCO)cc3)O[C@@H]2c2ccccc21 | 0.414 | -0.0745 (inactive) | -0.0328 | -0.0995 | 0.276 | 1.15 | -0.031 | 1.29 | 0.359 | 0.414
COc1ccc(C(O)C2C=CC3C(=O)N(c4ccccc4)C(=O)C3N2Nc2ccccc2F)cc1OCc1ccccc1 (stereo not given) | 1.01 | 1.22 (inactive) | 0.837 | 0.114 | 0.51 | 2.04 | -0.0892 | 1.31 | -0.175 | 1.13
O=C1c2ccccc2[C@@]2(Cc3ccccc3N(CC(F)(F)F)C2=O)[C@H](c2ccc(CO)cc2)N1Cc1ccccc1Cl | -0.465 | 0.142 (inactive) | -0.191 | -0.228 | -0.227 | -0.0414 | -0.153 | 0.428 | 0.929 | 0.409
CCCCN1CC=CC23O[C@@H]4C=CCOC(=O)[C@@H]4[C@H]2C(=O)N(CCCCCO)[C@@H]3C1=O (stereo not given in full) | 0.914 | 0.102 (inactive) | -0.199 | -0.0422 | 0.858 | 1.8 | 1.3 | -0.445 | -0.769 | -1.08
CN(C)C(=O)[C@]1(Cc2ccccc2CN=[N+]=[N-])N=C(c2ccc(OCCCO)cc2)O[C@@H]1c1ccccc1CN=[N+]=[N-] | 0.933 | -0.384 (inactive) | 0.442 | -0.0508 | 0.545 | 2.72 | 0.751 | 1.32 | -0.223 | 0.758
[N-]=[N+]=Nc1ccccc1C[C@]1(C(N)=O)N=C(c2ccc(OCCCO)cc2)O[C@H]1c1ccccc1 | 0.989 | 0.364 (inactive) | 0.0556 | -0.106 | 0.662 | 2.59 | 0.386 | 0.974 | -1.18 | 0.6
C#CCNC(=O)[C@H](Cc1ccccc1)NC(=O)CCC(=O)O | -1.09 | 1.42 (inactive) | -0.262 | -0.161 | -0.124 | -0.301 | 0.236 | -1.74 | -0.471 | -1.83
COCCOC(=O)N1C(=O)[C@@]2(c3cc(C#CC4=CCCCC4)ccc31)[C@H](c1ccc(O)cc1)N1[C@H](c3ccccc3)[C@H](c3ccccc3)OC(=O)[C@H]1[C@@H]2C(N)=O | -0.353 | 0.544 (inactive) | 0.092 | -0.253 | 0.331 | 1.16 | 0.45 | 1.01 | 0.71 | 1.06
CC(C)C[C@H]1NC(=O)[C@@]23C(=O)N[C@@H](Cc4ccccc4)C2[C@H](C)[C@@]2(C)O[C@H]2C3/C=C/C/C=C\CNC(=O)[C@H](Cc2ccccc2)NC1=O (stereo not given in full) | -0.188 | -0.311 (inactive) | -0.0377 | -0.115 | 0.254 | 0.19 | -0.108 | 0.791 | 0.696 | 0.205
COc1ccc([Si](C)(C)[C@H]2[C@H](CCn3cc([C@H](O)c4ccccc4)nn3)O[C@@]3(C(=O)N(Cc4cccc(N5CCOC5=O)c4)c4ccccc43)[C@@H]2C)cc1 | -0.0478 | -0.01 (inactive) | -0.0068 | -0.301 | 0.0191 | 0.178 | -0.49 | 1.07 | 0.528 | 0.958
O=C1O[C@H](c2ccccc2)[C@H](c2ccccc2)N2[C@H]1[C@@H](C(=O)Nc1nc3ccccc3s1)[C@]1(C(=O)Nc3ccc(C#CC4(O)CCCCCC4)cc31)[C@H]2c1ccc(OCCO)cc1 | 0.8 | 0.905 (inactive) | -0.0562 | 0.146 | 0.219 | 1.46 | 1.7 | 1.3 | 0.508 | 1.11
C=CCN(Cc1ccccc1)C(=O)C(c1cccs1)N(CCOCCO)C(=O)/C=C\C(=O)O (stereo not given) | -0.462 | 0.131 (inactive) | -0.553 | -0.165 | 0.39 | -0.25 | -0.658 | -0.754 | -3.82 | -1.33
COc1ccc([Si](C)(C)[C@H]2[C@H](CC(=O)N3CCC[C@H]3CO)O[C@@]3(C(=O)N(Cc4cccc(N5C(=O)c6cccc7cccc5c67)c4)c4ccccc43)[C@@H]2C)cc1 | 0.416 | 0.488 (inactive) | 0.143 | -0.0745 | 0.346 | 1.53 | 0.0595 | 1.04 | 0.956 | 1.1
COc1ccc(C(=O)Nc2cccc(CN3C(=O)[C@]4(O[C@H](CCO)[C@@H]([Si](C)(C)c5ccc(OC)cc5)[C@@H]4C)c4ccccc43)c2)cc1 | 0.0296 | -0.494 (inactive) | 0.0297 | -0.112 | 0.41 | 0.787 | 0.593 | 1.21 | 0.379 | 1.13
